# Data published in publication PMC7862700, “An all-to-all approach to the identification of sequence-specific readers for epigenetic DNA modifications on cytosine”.
# Tests used:
# Assay in all cases: DAPPL (digital affinity profiling via proximity ligation, sequencing); 10 mM Tris-HCl pH 7.5, 50 mM NaCl, 1 mM DTT, 4% glycerol, room temperature, 30 min; GST-TFs on glutathione beads, 16-mer random dsDNA library, 0.1% formaldehyde crosslink after washing; high values mean tight binding
# FLI1 = biological target: T1, FLI1 (Homo sapiens, UniProt Q01543 1-452); details: protein: recombinant; tags: N-terminal GST; dsDNA, one strand shown
# T1 sequence: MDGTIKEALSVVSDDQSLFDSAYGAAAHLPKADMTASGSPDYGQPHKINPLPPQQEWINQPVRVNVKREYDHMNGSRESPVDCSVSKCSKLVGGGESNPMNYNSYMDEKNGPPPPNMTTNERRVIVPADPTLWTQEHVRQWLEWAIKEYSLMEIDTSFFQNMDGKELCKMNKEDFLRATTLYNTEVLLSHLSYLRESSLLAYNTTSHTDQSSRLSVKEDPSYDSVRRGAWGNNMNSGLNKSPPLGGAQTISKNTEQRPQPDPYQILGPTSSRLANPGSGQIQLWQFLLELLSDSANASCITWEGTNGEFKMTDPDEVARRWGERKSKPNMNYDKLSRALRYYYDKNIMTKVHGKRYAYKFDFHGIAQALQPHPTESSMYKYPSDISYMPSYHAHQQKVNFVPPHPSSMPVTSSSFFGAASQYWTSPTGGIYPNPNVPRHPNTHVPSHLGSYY
# Outline: (§1)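 A tag-only sample was pooled with DNA-barcoded human transcription factors that had been expressed in yeast as GST fusions and captured on glutathione beads. The pools were incubated for 30 min at room temperature with 200 nmole of a random double-stranded 16-mer DNA library in Tris/NaCl/DTT/glycerol buffer, then washed, crosslinked with 0.1% formaldehyde, proximity-ligated (BsaI/T4 ligase, 1 h, 37 °C), PCR-amplified and sequenced on an Illumina NextSeq500. Binding signal is each hexamer's read frequency for a factor divided by its frequency for the tag-only sample.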
# ELK1 = biological target: T2, ELK1 (Homo sapiens, UniProt P19419 1-428); details: protein: recombinant; tags: N-terminal GST; dsDNA, one strand shown
# T2 sequence: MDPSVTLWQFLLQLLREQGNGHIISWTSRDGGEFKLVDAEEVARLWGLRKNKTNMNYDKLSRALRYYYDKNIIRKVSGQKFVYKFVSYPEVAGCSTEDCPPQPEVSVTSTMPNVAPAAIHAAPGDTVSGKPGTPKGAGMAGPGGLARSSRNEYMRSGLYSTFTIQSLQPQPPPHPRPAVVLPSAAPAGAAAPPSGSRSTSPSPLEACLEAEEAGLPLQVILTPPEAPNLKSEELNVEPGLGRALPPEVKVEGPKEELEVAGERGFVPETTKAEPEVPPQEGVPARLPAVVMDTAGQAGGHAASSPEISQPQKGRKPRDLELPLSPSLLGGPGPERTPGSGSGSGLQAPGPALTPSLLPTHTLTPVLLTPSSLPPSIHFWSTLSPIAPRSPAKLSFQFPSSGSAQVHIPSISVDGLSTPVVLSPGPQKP
# Outline: as §1
# GABPA = biological target: T3, GABPA (Homo sapiens, UniProt Q06546 1-454); details: protein: recombinant; tags: N-terminal GST; dsDNA, one strand shown
# T3 sequence: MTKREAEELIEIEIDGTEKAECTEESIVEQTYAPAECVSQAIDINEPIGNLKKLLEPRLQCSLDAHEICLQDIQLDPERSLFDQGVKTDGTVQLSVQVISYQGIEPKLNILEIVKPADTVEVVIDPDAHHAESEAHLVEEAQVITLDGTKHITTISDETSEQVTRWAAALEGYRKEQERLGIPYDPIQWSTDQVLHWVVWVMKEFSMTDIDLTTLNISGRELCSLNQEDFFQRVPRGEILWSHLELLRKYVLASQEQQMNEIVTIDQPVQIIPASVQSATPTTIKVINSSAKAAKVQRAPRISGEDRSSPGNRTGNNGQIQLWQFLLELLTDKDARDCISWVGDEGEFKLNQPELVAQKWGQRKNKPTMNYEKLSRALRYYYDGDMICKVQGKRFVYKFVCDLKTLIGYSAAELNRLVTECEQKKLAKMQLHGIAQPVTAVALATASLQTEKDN
# Outline: as §1
# ERG = biological target: T4, ERG (Homo sapiens, UniProt P11308 1-479); details: protein: recombinant; tags: N-terminal GST; dsDNA, one strand shown
# T4 sequence: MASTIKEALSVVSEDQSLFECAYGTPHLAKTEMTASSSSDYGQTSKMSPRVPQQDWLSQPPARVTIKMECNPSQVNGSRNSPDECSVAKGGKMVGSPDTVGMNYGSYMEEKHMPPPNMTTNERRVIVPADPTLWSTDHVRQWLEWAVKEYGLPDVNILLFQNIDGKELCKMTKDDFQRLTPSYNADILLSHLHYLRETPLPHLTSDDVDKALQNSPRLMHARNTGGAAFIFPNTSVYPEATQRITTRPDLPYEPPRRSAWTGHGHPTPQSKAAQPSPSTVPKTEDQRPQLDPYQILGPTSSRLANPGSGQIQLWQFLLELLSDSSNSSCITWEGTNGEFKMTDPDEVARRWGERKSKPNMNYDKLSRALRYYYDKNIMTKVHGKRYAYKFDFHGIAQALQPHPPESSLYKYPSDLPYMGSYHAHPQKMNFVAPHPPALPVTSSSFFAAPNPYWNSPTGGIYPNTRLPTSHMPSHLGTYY
# Outline: as §1
# ELF1 = ELF1 (Homo sapiens, UniProt P32519 1-619); details: protein: recombinant; tags: N-terminal GST; dsDNA, one strand shown
# Outline: as §1
# EHF = biological target: T5, EHF (Homo sapiens, UniProt Q9NZC4 1-300); details: protein: recombinant; tags: N-terminal GST; dsDNA, one strand shown
# T5 sequence: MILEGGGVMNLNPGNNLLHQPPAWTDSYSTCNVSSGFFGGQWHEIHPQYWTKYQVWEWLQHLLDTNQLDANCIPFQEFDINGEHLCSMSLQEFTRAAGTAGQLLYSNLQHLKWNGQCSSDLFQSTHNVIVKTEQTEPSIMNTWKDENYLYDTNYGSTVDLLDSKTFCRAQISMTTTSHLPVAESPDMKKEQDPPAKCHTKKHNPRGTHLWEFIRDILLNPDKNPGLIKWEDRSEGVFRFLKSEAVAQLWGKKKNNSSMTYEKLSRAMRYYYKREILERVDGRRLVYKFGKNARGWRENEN
# Outline: as §1
# SPI1 = SPI1 (Homo sapiens, UniProt P17947 1-270); details: protein: recombinant; tags: N-terminal GST; dsDNA, one strand shown
# Outline: as §1
# SPIB = SPIB (Homo sapiens, UniProt Q01892 1-262); details: protein: recombinant; tags: N-terminal GST; dsDNA, one strand shown
# Outline: as §1
# ELK3 = biological target: T6, ELK3 (Homo sapiens, UniProt P41970 1-407); details: protein: recombinant; tags: N-terminal GST; dsDNA, one strand shown
# T6 sequence: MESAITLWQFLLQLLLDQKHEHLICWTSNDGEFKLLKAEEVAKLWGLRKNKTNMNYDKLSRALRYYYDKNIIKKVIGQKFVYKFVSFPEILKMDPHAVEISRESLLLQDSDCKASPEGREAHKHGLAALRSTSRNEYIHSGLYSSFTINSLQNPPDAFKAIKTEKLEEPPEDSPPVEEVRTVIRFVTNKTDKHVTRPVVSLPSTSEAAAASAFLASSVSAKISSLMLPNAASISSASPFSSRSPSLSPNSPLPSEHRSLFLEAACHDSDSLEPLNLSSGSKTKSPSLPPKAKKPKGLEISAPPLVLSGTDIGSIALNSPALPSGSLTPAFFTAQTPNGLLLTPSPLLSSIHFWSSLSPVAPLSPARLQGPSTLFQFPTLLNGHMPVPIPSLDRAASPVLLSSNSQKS
# Outline: as §1
# FEV = biological target: T7, FEV (Homo sapiens, UniProt Q99581 1-238); details: protein: recombinant; tags: N-terminal GST; dsDNA, one strand shown
# T7 sequence: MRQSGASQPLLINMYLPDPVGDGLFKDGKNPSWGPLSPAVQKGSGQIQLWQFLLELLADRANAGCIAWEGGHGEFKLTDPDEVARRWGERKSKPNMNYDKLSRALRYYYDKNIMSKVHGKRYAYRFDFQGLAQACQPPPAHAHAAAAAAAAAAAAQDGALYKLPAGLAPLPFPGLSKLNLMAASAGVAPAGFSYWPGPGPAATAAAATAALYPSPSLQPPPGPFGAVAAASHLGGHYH
# Outline: as §1
# ETV5 = ETV5 (Homo sapiens, UniProt P41161 1-510); details: protein: recombinant; tags: N-terminal GST; dsDNA, one strand shown
# Outline: as §1
# HSF1 = HSF1 (Homo sapiens, UniProt Q00613 1-529); details: protein: recombinant; tags: N-terminal GST; chain copies: 3; dsDNA, one strand shown
# Outline: as §1
# SPIC = biological target: T8, SPIC (Homo sapiens, UniProt Q8N5J4 1-248); details: protein: recombinant; tags: N-terminal GST; dsDNA, one strand shown
# T8 sequence: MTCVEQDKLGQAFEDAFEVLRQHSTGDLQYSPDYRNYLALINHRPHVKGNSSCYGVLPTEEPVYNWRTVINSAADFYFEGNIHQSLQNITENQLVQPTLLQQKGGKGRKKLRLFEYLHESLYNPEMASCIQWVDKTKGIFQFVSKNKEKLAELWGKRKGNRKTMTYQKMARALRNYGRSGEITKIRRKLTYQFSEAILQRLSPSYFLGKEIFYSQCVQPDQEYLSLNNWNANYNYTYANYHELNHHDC
# Outline: as §1
# ELF4 = ELF4 (Homo sapiens, UniProt Q99607 1-663); details: protein: recombinant; tags: N-terminal GST; dsDNA, one strand shown
# Outline: as §1
# ELK4 = biological target: T9, ELK4 (Homo sapiens, UniProt P28324-2 1-405); details: protein: recombinant; tags: N-terminal GST; dsDNA, one strand shown
# T9 sequence: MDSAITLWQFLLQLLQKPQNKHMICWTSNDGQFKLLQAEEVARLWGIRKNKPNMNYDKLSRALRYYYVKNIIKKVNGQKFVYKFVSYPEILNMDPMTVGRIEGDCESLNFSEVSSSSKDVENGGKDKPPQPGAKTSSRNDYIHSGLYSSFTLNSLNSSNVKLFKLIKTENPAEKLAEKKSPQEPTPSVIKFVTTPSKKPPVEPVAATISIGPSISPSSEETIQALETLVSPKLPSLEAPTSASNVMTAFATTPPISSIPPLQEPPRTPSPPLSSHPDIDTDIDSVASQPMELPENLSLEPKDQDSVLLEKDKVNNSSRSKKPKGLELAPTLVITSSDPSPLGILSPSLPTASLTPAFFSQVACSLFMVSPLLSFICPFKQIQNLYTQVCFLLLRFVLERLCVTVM
# Outline: as §1
# ETV2 = biological target: T10, ETV2 (Homo sapiens, UniProt O00321 1-342); details: protein: recombinant; tags: N-terminal GST; dsDNA, one strand shown
# T10 sequence: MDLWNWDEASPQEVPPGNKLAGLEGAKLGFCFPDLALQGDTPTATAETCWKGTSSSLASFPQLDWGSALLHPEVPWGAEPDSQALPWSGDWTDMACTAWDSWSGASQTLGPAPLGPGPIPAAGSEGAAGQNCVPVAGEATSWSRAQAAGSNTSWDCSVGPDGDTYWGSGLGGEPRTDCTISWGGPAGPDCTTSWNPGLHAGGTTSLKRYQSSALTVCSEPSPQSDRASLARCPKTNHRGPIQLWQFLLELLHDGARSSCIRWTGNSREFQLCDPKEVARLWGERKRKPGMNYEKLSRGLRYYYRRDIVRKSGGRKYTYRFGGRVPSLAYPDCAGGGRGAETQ
# Outline: as §1
# ELF3 = biological target: T11, ELF3 (Homo sapiens, UniProt P78545 1-371); details: protein: recombinant; tags: N-terminal GST; dsDNA, one strand shown
# T11 sequence: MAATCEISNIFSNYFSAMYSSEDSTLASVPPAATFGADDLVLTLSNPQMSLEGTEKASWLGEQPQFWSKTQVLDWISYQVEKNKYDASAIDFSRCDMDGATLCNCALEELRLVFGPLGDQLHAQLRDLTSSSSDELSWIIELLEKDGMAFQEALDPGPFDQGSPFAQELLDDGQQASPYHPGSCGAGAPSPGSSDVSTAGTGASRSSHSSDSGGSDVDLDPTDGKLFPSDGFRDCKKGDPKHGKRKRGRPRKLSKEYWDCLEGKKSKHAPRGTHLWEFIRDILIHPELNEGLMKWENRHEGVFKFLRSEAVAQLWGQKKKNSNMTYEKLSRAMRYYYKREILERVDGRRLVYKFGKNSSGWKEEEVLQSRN
# Outline: as §1
# CRX = CRX (Homo sapiens, UniProt O43186 1-299); details: protein: recombinant; tags: N-terminal GST; dsDNA, one strand shown
# Outline: as §1
# ETV1 = ETV1 (Homo sapiens, UniProt P50549 1-477); details: protein: recombinant; tags: N-terminal GST; dsDNA, one strand shown
# Outline: as §1
# Sequence of CRX (O43186 whole entry): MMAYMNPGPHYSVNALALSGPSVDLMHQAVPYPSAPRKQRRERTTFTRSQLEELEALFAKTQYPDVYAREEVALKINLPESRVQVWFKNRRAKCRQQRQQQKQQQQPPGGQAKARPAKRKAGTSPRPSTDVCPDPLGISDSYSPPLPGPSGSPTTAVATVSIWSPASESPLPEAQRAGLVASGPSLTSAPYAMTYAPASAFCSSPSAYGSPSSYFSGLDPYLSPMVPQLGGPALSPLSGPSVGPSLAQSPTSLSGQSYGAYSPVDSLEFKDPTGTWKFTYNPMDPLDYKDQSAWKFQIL
# Sequence of ETV5 (P41161 whole entry): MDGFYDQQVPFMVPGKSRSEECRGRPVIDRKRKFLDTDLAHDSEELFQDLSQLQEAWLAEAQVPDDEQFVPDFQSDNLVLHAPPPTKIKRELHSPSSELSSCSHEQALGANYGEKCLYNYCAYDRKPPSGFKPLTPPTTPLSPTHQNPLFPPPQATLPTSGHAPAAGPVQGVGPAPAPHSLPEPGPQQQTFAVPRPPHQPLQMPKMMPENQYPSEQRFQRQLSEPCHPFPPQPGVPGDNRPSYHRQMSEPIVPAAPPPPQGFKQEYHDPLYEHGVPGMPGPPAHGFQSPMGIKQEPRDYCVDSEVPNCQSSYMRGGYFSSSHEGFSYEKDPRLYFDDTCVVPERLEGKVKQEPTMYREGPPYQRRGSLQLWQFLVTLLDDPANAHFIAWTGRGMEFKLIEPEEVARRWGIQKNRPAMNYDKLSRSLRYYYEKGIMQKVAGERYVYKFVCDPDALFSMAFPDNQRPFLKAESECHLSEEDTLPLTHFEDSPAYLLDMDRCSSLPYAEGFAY
# Sequence of HSF1 (Q00613 whole entry): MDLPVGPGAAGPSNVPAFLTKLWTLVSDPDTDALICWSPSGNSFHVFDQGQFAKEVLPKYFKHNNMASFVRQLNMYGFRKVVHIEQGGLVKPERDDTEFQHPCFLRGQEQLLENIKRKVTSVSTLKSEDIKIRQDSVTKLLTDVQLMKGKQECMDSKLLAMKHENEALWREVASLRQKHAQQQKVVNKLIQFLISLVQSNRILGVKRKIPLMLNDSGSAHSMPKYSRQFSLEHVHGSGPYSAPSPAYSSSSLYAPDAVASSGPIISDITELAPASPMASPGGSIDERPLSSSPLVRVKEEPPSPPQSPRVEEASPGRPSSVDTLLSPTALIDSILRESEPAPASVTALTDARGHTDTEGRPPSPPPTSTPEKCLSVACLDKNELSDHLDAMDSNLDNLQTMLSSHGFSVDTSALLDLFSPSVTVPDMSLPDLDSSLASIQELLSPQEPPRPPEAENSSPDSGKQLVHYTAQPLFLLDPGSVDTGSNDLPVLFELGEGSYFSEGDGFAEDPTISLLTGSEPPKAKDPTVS
# Sequence of SPIB (Q01892 whole entry): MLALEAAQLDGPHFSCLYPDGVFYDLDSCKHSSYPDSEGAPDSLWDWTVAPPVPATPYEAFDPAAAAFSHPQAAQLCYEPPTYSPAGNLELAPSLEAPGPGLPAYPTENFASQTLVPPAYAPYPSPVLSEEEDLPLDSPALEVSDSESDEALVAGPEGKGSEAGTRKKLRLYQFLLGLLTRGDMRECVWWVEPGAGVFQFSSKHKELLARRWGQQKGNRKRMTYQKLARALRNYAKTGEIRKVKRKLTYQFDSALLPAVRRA
# Sequence of ELF4 (Q99607 whole entry): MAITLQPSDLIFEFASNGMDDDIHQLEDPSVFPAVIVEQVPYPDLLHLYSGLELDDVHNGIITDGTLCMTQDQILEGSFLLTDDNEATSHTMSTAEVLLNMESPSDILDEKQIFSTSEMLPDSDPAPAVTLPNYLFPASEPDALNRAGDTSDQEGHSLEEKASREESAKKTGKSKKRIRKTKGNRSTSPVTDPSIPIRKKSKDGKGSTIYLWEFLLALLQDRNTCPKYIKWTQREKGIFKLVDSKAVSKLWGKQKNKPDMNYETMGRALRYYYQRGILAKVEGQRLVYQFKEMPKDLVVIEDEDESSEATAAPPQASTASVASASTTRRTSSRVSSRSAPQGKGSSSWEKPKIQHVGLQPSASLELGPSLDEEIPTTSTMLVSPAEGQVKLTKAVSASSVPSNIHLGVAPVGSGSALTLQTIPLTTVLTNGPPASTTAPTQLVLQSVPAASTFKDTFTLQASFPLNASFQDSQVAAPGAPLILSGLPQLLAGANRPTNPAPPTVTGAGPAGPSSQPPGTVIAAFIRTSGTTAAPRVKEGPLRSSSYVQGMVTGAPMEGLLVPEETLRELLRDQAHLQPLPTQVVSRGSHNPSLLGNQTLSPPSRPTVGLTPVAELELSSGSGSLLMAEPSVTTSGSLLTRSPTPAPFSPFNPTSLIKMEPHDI
# Sequence of ETV1 (P50549 whole entry): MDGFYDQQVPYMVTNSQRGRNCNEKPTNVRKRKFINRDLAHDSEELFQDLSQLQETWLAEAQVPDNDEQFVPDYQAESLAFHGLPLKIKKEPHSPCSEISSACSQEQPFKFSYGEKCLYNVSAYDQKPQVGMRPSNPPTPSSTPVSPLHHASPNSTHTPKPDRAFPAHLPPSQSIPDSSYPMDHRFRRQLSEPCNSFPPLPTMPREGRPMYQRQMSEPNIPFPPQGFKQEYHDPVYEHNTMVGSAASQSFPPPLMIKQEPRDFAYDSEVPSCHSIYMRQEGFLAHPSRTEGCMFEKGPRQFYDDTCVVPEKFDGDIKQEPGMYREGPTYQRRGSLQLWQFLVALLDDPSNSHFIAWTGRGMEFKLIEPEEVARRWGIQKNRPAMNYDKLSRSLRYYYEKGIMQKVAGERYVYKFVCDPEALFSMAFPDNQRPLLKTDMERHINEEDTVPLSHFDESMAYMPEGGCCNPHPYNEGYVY
# Sequence of ELF1 (P32519 whole entry): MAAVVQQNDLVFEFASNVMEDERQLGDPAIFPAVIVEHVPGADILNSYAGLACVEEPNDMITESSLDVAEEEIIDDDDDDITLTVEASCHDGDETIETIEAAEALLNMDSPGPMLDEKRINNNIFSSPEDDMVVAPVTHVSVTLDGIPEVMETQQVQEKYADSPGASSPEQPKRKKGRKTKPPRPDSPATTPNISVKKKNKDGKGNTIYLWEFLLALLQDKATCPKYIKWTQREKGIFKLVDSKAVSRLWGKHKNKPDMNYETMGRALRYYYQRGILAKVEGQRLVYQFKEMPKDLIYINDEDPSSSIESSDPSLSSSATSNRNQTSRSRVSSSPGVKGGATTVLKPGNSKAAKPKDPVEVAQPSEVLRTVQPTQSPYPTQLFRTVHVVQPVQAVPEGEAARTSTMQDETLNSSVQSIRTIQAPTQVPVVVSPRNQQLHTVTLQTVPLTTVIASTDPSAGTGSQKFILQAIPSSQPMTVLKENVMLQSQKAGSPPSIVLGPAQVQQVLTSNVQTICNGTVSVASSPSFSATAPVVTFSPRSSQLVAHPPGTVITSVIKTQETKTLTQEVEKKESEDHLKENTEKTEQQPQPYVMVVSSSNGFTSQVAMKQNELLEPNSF
sequence,measurement,setting,value
TACTTA,binding signal,FLI1,"1.17 fold enrichment (6-mer frequency, TF over GST control)"
same,binding signal,ELK1,"1.18 fold enrichment (6-mer frequency, TF over GST control)"
same,binding signal,GABPA,"1.15 fold enrichment (6-mer frequency, TF over GST control)"
same,binding signal,ERG,"1.16 fold enrichment (6-mer frequency, TF over GST control)"
same,binding signal,ELF1,"1.22 fold enrichment (6-mer frequency, TF over GST control)"
same,binding signal,EHF,"1.33 fold enrichment (6-mer frequency, TF over GST control)"
same,binding signal,SPI1,"1.21 fold enrichment (6-mer frequency, TF over GST control)"
same,binding signal,SPIB,"1.15 fold enrichment (6-mer frequency, TF over GST control)"
same,binding signal,ELK3,"1.42 fold enrichment (6-mer frequency, TF over GST control)"
same,binding signal,FEV,"1.12 fold enrichment (6-mer frequency, TF over GST control)"
same,binding signal,ETV5,"1.17 fold enrichment (6-mer frequency, TF over GST control)"
same,binding signal,HSF1,"1.7 fold enrichment (6-mer frequency, TF over GST control)"
same,binding signal,SPIC,"1.12 fold enrichment (6-mer frequency, TF over GST control)"
same,binding signal,ELF4,"1.21 fold enrichment (6-mer frequency, TF over GST control)"
same,binding signal,ELK4,"1.25 fold enrichment (6-mer frequency, TF over GST control)"
same,binding signal,ETV2,"1.16 fold enrichment (6-mer frequency, TF over GST control)"
same,binding signal,ELF3,"1.33 fold enrichment (6-mer frequency, TF over GST control)"
same,binding signal,CRX,"2.6 fold enrichment (6-mer frequency, TF over GST control)"
same,binding signal,ETV1,"1.24 fold enrichment (6-mer frequency, TF over GST control)"
